TDP1 block = qHTS Assay for Inhibitors of Tyrosyl-DNA Phosphodiesterase (TDP1) | Tyrosyl-DNA phosphodiesterase 1 (Homo sapiens), Q9NUW8 | hit rate 0.28% among 350,000 | recombinant TDP1, AlphaScreen DNA substrate cleavage | Potency, µM (doses to about 130 µM), without a hit: at the top dose activity change, negative = inhibition, actives largely listed as inhibitors; further: nearly all actives have a fitted effect of over 40% in size
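Enzyme-compound mixtures sat 15 min at room temperature, followed by a 5 min reaction with 15 nM final substrate and 10 min with AlphaScreen beads. Recombinant human Tdp1 was used at 1 nM final.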
BLM helicase inh = qHTS Assay for Inhibitors of Bloom's syndrome helicase (BLM); RecQ-like DNA helicase BLM (Homo sapiens), P54132; recombinant BLM DNA unwinding, fluorescence dequenching; Potency, µM (highest dose often 56.1 µM), inactives show at the top dose activity change, negative = inhibition, usual class: inhibitors; hit rate 0.2% among 350,000; AID 2528, 2010;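 further: plate controls were vehicle for no effect and no enzyme for full effect; nearly all actives have a fitted effect of over 35% in size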
APEX1 inh = qHTS Assay for Inhibitors of the Human Apurinic/apyrimidinic Endonuclease 1 (APE1) | DNA repair nuclease/redox regulator APEX1 (Homo sapiens), P27695 | recombinant APE1, TAMRA/BHQ-2 abasic DNA cleavage fluorescence | Potency, µM (top dose mostly 65.8 µM), for the others: at the top dose activity change, negative = inhibition, actives largely listed as inhibitors | hit rate 0.35% among 350,000;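 further: plate controls were vehicle for no effect and reference inhibitor for full effect; nearly all actives have a fitted effect of over 55% in size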
Target sequence (P27695 whole entry, looked up): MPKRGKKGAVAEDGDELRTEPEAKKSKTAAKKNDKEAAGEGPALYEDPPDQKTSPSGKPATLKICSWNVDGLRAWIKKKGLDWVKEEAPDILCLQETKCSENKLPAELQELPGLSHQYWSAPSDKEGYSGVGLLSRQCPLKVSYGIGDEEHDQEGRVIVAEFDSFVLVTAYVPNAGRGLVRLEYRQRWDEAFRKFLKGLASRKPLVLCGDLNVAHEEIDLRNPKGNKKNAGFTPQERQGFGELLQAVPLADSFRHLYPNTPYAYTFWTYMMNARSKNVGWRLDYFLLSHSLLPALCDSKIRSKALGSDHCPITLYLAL
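Quantitative HTS: incision of a TAMRA/BHQ-2 double-stranded substrate bearing a tetrahydrofuran abasic site by 0.75 nM APE1 raises fluorescence. Substrate 50 nM final, added after 15 min compound preincubation at room temperature; progress as third-minus-first kinetic read difference.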
RECQ1 helicase = qHTS Assay for Inhibitors of RecQ-Like Dna Helicase 1 (RECQ1). RECQ1 DNA unwinding, red fluorescence kinetic read. Potency, µM (series often up to 57.3 µM), inactives show at the top dose activity, negative = inhibition, hits mostly inhibitors. hit rate 0.54% among 240,000. AID 2549, 2010;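 further: plate controls were vehicle for no effect and no enzyme for full effect; nearly all actives have a fitted effect of over 30% in size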
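RECQ1T1 50 nM; forked duplex (20 bp + 30-nt ss tails) 200 nM, ATP 2 mM final; pH 8.0, 2 mM MgCl2, 2.5 ug/ml poly(dI-dC); 15 min compound preincubation; discontinuous kinetic read over 2 h at RT.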
JMJD2E inh = qHTS Assay for Inhibitors of Human Jumonji Domain Containing 2E (JMJD2E); Lysine-specific demethylase 4E (Homo sapiens), B2RXH2; JMJD2E catalytic domain, FDH-coupled NADH fluorescence (FDH is formaldehyde dehydrogenase); Potency, µM (top dose mostly 57.1 µM), for inactives: at the top dose activity change, negative = inhibition, most hits filed as inhibitors; hit rate 1.6% among 230,000; AID 2147, 2009; active means well fitted inhibition curve with a large enough effect, not every such curve was filed as active; inconclusive means small, poorly fitted or top-dose-only effect, or another doubt; inactive means no such curve, though single readings can be large or run the other way;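 further: 0% = wells with enzyme and -100% = buffer wells without enzyme; nearly all actives have a fitted effect of over 50% in size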
Target sequence (B2RXH2 1-337 limits assumed): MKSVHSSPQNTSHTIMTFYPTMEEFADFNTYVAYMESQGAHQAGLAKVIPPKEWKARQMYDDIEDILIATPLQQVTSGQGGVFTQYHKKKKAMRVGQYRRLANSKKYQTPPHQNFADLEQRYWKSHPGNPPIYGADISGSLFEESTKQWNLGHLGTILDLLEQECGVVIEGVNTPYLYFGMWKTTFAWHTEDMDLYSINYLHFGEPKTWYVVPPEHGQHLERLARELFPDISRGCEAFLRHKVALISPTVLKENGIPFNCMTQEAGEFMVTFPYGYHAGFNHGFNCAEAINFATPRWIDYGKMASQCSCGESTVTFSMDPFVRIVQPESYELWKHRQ
KAT2A inh = qHTS Assay for Inhibitors of GCN5L2; hit rate 0.21% among 390,000; GCN5L2 HAT assay, ThioGlo1 CoA-SH fluorescence; Potency, µM (top dose mostly 58.9 µM), without a hit: at the top dose activity change, negative = inhibition, hits mostly inhibitors
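Preincubate 20nM GCN5L2 with compound 15 min, RT → add 50uM ThioGlo1 + 75uM H3(1-25) + 70uM acetyl-CoA → read fluorescence 0 and 20 min. Primary qHTS; fluorescent artifacts likely.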
* marks the source's active call; other numbers are inactive results; i = inactive; u = inconclusive; x = no result given; ! = repeats disagree; [ ] = dose if it differs, or a comment. This excerpt belongs to a sample that is enriched for hits. Unless noted, the call rests on the fitted dose curve; in most records, active means well fitted curve in the direction sought with a large enough effect; inconclusive means small, poorly fitted or top-dose-only effect, or another doubt; inactive means no such curve, though single readings can be large; an effect the other way counts as inactive or inconclusive. Unless noted, on the % scale 0 is the no-effect control and ±100 the full control effect; potency means the concentration at half of the fitted maximal effect.

SMILES	TDP1 block	BLM helicase inh	APEX1 inh	RECQ1 helicase	JMJD2E inh	KAT2A inh
N#CN1CCC(NC(=O)c2cccc(F)c2)CC1	-1%	x	x	x	x	x
COc1ccc(C2=Nn3c(nnc3-c3ccccc3C(F)(F)F)SC2)cc1OC1CCCC1	x	x	-4%	x	x	x
COC(=O)CSc1n[nH]c(=S)s1	5%	-1%	-1%	0%	-16%	-5%
CCN(CC)C(=O)c1c[nH]c2ccc(S(=O)(=O)Nc3cc(C)cc(C)c3)cc2c1=O	0%	-11%	-6%	-7%	32µM*	2%
Cc1nc2c(C(=O)NCCc3ccc(Cl)cc3)c[nH]n2c(=O)c1Cc1ccccc1F	11%	-29%	x	x	x	u
Cc1ccc(-n2ncc3c2CC(C)(C)CC3NC(=O)CCc2ccncc2)cc1 (stereo unspecified)	22µM*	2%	-3%	x	x	2%
COc1ccc2oc(=O)c(/C(N)=N/NC(=O)c3ccncc3)cc2c1	50µM*	-1%	-4%	x	x	1%
Cc1ccc(C(=O)N/N=C/c2cccc(OC(=O)/C=C/c3ccco3)c2)cn1	x	-28%	14µM*	u	-18%	-12%
Cc1ccc(CNC(=O)c2c[nH]n3c(=O)c(Cc4ccc(F)cc4Cl)c(C)nc23)cc1	13%	u	x	x	x	35µM*
COc1ccc(Cn2c(O)c(/C=N/NC(=O)c3cccnc3)c3ccccc3c2=O)cc1	11%	-25%	-13%	-1%	28µM*	-7%
COc1ccccc1N1CCN(Cc2cc(COC(C)C)c3cccnc3c2O)CC1	8%	4%	x	x	x	-5%
N#Cc1c([N+](=O)[O-])cc([N+](=O)[O-])cc1S(=O)(=O)Cc1ccccc1	5%	x	-7%	x	x	14µM*
COc1ccc(C(=O)/C(Br)=C/C(=O)O)cc1	5%	0%	x	x	x	3%
COc1ccc(CN(CCC(c2ccc(F)cc2)C2CCOC(C)(C)C2)C(=O)c2ccco2)cc1 (stereo unspecified)	-3%	-7%	10%	25µM*	-22%	-19%
N#CCCn1c(=O)c(-c2ccc(Cl)cc2)nc2cnc(N3CCNCC3)nc21	x	-5%	1%	i	x	u
COC(=O)/C=C\c1cc(O)ccc1O	9%[56.1 µM]	-7%	u	-5%	32µM*	u
COc1cc(F)c(S(=O)(=O)N2CCCN(S(=O)(=O)c3cccc(NC(C)=O)c3)CC2)c(F)c1	0%	x	x	x	x	x
CN(Cc1ccco1)c1cc(-c2ccoc2)ncn1	x	5%	u	-18%	x	32µM*
CC(=O)Nc1ccc(C(=O)COC(=O)c2nc3nc(C)cc(C)n3n2)cc1	-7%	x	-9%	x	x	-2%
O=C(O)c1ccccc1Nc1cccc(OCc2ccc3ccccc3n2)c1	6%[56.1 µM]	-12%	-18%	i	1%	28µM*
Cc1cc(C)cc(N(CC(=O)NC2CCCCC2)C(=O)c2ccc(C)s2)c1	2%	-4%	-1%	3%	-4%	u
Oc1c(Cl)cc(Cl)c2cccnc12	14%[56.1 µM]	-7%	-3%	0%	14µM*	3%
CCC1=C[C@@H]2CN(C1)Cc1c([nH]c3ccccc13)[C@@](C(=O)OC)(c1cc3c(cc1OC)N(C)[C@@H]1[C@@](O)(C(=O)OC)[C@H](OC(C)=O)[C@]4(CC)C=CCN5CC[C@]31[C@@H]54)C2	x	-5%	x	x	x	-7%
CCC(Cc1c(I)cc(I)c(O)c1I)C(=O)O (stereo unspecified)	x	6%	x	x	x	22µM*
CN(C)c1ccc(CNC(=O)c2ccc(Cn3c(=O)c4cccn4c4cccnc43)cc2)cc1	-8%	-2%	x	x	x	0%
SMILES	TDP1 block	BLM helicase inh	APEX1 inh	RECQ1 helicase	JMJD2E inh	KAT2A inh
CCOC(=O)CCN1C(=O)[C@H]2[C@H]3[C@H](O)[C@H](O)C/C(=N/OC[C@@H](O)COCc4ccco4)[C@H]3CC[C@@H]2C1=O	3%[21 µM]	4%[12.4 µM]	21%[12.4 µM]	i[11.5 µM]	x	x
O=C(NCCN1CCN(c2ccccc2)CC1)C1CCN(S(=O)(=O)c2cccc3nonc23)CC1	2%	0%	u	i	1%	1.8µM*
CC1(C)OC(c2ccccc2)=C/C(=C\C=N\NC(=O)c2ccncc2)O1	13%	-7%	u	-22%	22µM*	-8%
COc1ccc(OC)c(NC(=O)C(CC(=O)O)NCc2ccco2)c1 (stereo unspecified)	4%	-1%	3%	-2%	4%	3.2µM*
Cn1c(=O)c2c([nH]c(=S)n2CCCc2ccccc2)n(C)c1=O	x	3%	-8%	x	x	11µM*
O=[N+]([O-])/C(C=Nc1ccccc1O)=C\Nc1ccccc1O	4%	-4%	-3%	-10%	13µM*	5%
c1cc2c3c(cccc3c1)NC1(CCCCC1)N2	4%	-12%	0%	7%	3.2µM*	0%
CCOc1ccc(NC(=O)CC2CC(C)(C)OC2=O)cc1 (stereo unspecified)	0%	-1%	5%	-5%	5%	-1%
COc1cccc(NS(=O)(=O)c2cc3c(cc2C)N(C(C)=O)CCO3)c1	x	0%	35%	x	x	-17%
C=C(NC(=O)C(=C)NC(=O)c1csc(C2=N[C@@H]3c4csc(n4)[C@H]4NC(=O)c5csc(n5)[C@H]([C@](C)(O)[C@@H](C)O)NC(=O)[C@H]5CSC(=N5)C(=CC)NC(=O)C([C@@H](C)O)NC(=O)c5csc(n5)[C@]3(CC2)NC(=O)[C@H](C)NC(=O)C(=C)NC(=O)[C@H](C)NC(=O)C([C@@H](C)CC)NC2C=Cc3c([C@H](C)O)cc(nc3C2O)C(=O)O[C@@H]4C)n1)C(N)=O (stereo partly specified)	x	x	5%[21 µM]	x	x	x
Cc1oc(-c2ccc(C(=O)N(C)Cc3ccccc3)cc2)nc1CN1CCc2ccccc21	9%	-17%	x	x	x	-10%
Cc1ccc(C(C2=C(O)CC(C)(C)CC2=O)C2C(=O)CC(C)(C)CC2=O)s1 (stereo unspecified)	-5%	-1%	-5%	11%	-14%	0%
O=C1CC(c2ccco2)CC(O)=C1C=NCCN1CCNCC1 (stereo unspecified)	0%	-3%	-3%	-8%	u	-13%
CCC(/C=C1\Sc2ccc(OC)cc2N1CC)=C\c1sc2ccc(OC)cc2[n+]1CCCS(=O)(=O)[O-]	-3%	4%	u	-8%	-1%	3%

Screening data as filed in PubChem BioAssay.
